IL1B secr inh: inhibitors of inflammasome signaling (IL-1 beta secretion). THP-1 LPS/ATP IL-1B secretion, AlphaLISA, 16 h; stronger effect = lower value. activity change, % at 57.5 µM. hit rate 4.7% among 360,000; in the data active means activity change below about -50%; inconclusive means mostly about -30% to -49%; further: on the % scale 0 is the no-effect control and ±100 the full control effect
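THP-1 cells pretreated 1 hr with compounds (up to 57.5 uM final), then stimulated with LPS (250 ng/mL final) plus ATP (1.25 mM final); secreted IL-1B measured by AlphaLISA after 16 hr, decreased signal indicating inhibition.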
ATXN2 expr inh: ATXN2 expression inhibition | hit rate 0.72% among 360,000 | HEK-293 ATXN2-luciferase reporter, luminescence, 24 h | Potency, µM (doses to about 57 µM), for inactives: at the highest dose activity change, negative = inhibition, most hits filed as inhibitors; further: potency means the concentration at half of the fitted maximal effect; on the % scale 0 is the no-effect control and ±100 the full control effect; nearly all actives have a fitted effect of over 55% in size
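ATXN2-luciferase reporter cells (luciferase flanked by upstream and downstream ATXN2 gene portions) were treated 24 h at 37 °C with compounds at up to 57 uM. SteadyGlo luminescence gave expression; GF-AFC fluorescence gave viability.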
Integrin act MD: integrin-mediated muscular dystrophy alleviation activation. alpha7betagal myoblasts, beta-gal FDG fluorescence, 48 h. Potency, µM (top dose mostly 38.3 µM), inactives show at the highest dose activation, usual class: activators. hit rate 0.064% among 350,000. AID 624291;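 further: potency means the concentration at half of the fitted maximal effect; 100% = response of the positive control SU9516; nearly all actives have a fitted effect of over 60% in size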
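Alpha7betagal+/- myoblasts (passage 13) were plated 16-24 hr, then exposed to compounds (1:260 dilution of DMSO stock) for 48 hours at 37C. After MPER lysis, β-galactosidase reporter activity was read as FDG fluorescence (ex 480/em 540) after 30 minutes.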
DRD3 antagonist: antagonists of human D3 dopamine receptor | P35462 | D3R cells, DiscoveRx beta-arrestin luminescence, antagonist mode; stronger effect = lower value | hit rate 2.5% among 360,000 | max response, negative = inhibition, % | AID 652054; in the data active means max response below about -50%; inconclusive means no clear call, values can overlap the other calls; further: on the % scale 0 is the no-effect control and ±100 the full control effect
Target sequence (P35462 whole entry, looked up): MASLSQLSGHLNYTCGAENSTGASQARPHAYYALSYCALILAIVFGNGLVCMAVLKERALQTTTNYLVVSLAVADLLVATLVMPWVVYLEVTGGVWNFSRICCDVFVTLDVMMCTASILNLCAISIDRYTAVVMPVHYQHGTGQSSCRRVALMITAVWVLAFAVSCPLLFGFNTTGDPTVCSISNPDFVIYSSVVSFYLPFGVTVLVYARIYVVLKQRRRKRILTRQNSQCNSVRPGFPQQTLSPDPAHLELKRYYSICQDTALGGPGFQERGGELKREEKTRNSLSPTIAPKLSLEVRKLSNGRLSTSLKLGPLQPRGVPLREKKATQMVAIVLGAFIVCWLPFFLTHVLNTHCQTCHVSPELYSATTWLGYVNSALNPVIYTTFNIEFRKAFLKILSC
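Cells plated overnight at 1500 cells/well, then exposed to library compounds with dopamine controls for 90 minutes at 37 degrees C. DiscoveRx reagent added for 30–60 minutes at room temperature; luminescence read, quantitative HTS format.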
DRD3 agonist: D3 dopamine receptor (human) agonism | P35462 | D3R DiscoveRx beta-arrestin cells, luminescence, 90 min | max activation, % | hit rate 0.58% among 410,000; in the data active means max activation above about 30%; further: 0% is about no effect
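Agonist mode: compounds and dopamine controls were applied to plated cells for 90 min at 37 degrees C after an overnight attachment at 1500 cells/well. Luminescent read-out followed 30 - 60 minutes at room temperature with DiscoveRx detection reagent.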
S2 tox: reduces viability in counter-screen for ATXN expression inhibitors | Potency, µM (top dose mostly 56.7 µM), most hits filed as cytotoxic | S2 cells (HEK-293 line with an ATXN2-luciferase reporter) viability, CellTiter-Fluor protease fluorescence, 24 h | hit rate 0.49% among 400,000; further: potency means the concentration at half of the fitted maximal effect; nearly all actives have a fitted effect of over 40% in size
Numbers without * were called inactive; i = inactive; u = inconclusive; x = not tested or not shown; [ ] = remark or other dose. Rows were chosen to be rich in hits. Some 7% of all compounds tested hit in one or more screens of this group. Unless noted, the call rests on the fitted dose curve; in most records, active means well fitted curve in the direction sought with a large enough effect; inconclusive means small, poorly fitted or top-dose-only effect, or another doubt; inactive means no such curve, though single readings can be large; an effect the other way counts as inactive or inconclusive.

SMILES | IL1B secr inh | ATXN2 expr inh | Integrin act MD | DRD3 antagonist | DRD3 agonist | S2 tox
Cc1ccnc2nc(C(=O)OCCOc3cccc(Br)c3)nn12 | -4 | 1% | 10% | -25 | 1 | i
CCCN(Cc1nnc(-c2ccccc2Cl)o1)C(=O)c1ccc(C)c(S(=O)(=O)N2CCOCC2)c1 | -13 | 4% | -8% | 8 | 3 | i
CC[C@H](C)[C@H]1CNC(=O)C(=O)N1CC1CCN(CCc2ccc(Cl)c(Cl)c2)CC1 | u | -14% | -21% | 0 | -48 | i
S=C(Nc1ccccc1)Nc1nccs1 | -10 | x | 10% | u | -4 | u
CC(C)C[C@@H](CN)NC(=O)c1nc[nH]c1C(=O)N[C@@H](CC(C)C)C(=O)CNC[C@H](C)NC(=O)c1nc[nH]c1C(=O)N[C@@H](CC(=O)O)C(=O)O | 5 | 5% | 8% | 2 | 46* | i
COc1ccccc1C(=O)Nc1ccccc1N1CCCCC1 | -28 | -29% | u | -18 | -7 | i
Cc1c(C(c2ccc(N(C)C)cc2)c2c(C)n(C)n(-c3ccccc3)c2=O)c(=O)n(-c2ccccc2)n1C | -7 | u | 2% | u | -4 | u
Cc1cc(Br)cn2c(Cc3ccsc3)c(-c3ccco3)nc12 | -7 | u | x | -56* | -15 | u
C/C(=N\Nc1nc2ccccc2s1)c1ccc2c(c1)OCO2 | 12 | x | 1% | 40 | -3 | i
O=C(Nc1ccc(Cl)c([N+](=O)[O-])c1)C(Sc1ccccc1)c1ccccc1 (centres undefined) | -83* | u | -39% | -6 | -16 | u
Cc1ccc(Cl)c(OCC(O)CNC(C)(C)C)c1 (centres undefined) | x | -8% | x | x | x | i
O=C(CSc1nnc(-c2ccccc2F)n1C1CC1)NC(=O)c1cccc([N+](=O)[O-])c1 | 19 | 1% | 3% | -57* | -54 | u
Cc1ccc(C[n+]2cccc(-c3ccccc3)c2)c(C)c1 | -58* | -5% | -3% | -21 | -12 | i
COc1cc(NS(C)(=O)=O)ccc1Nc1c2ccccc2nc2ccccc12 | -105* | 0.25µM* | x | 4 | 3 | u
O=C(NCc1ccco1)c1ccc2c(c1)N(Cc1cccc(Cl)c1)C(=O)c1ccccc1S2=O (centres undefined) | x | x | x | x | 59* | x
O=C1CCc2cc(S(=O)(=O)N3CCC(C(=O)NC4CCCC4)CC3)ccc2N1 | 15 | 2% | -18% | 0 | 1 | i
COC(c1ccccc1)c1nnc(CCC(=O)N(C)CCOc2ccccc2)o1 (centres undefined) | -59* | 21% | -28% | -1 | 5 | i
Cc1ccccc1N=C(NOCc1ccc(Cl)cc1Cl)c1nonc1N | -10 | u | -23% | -85* | -28 | u
O=c1c2cn[nH]c2[nH]c(=S)n1-c1ccccc1Cl | -1 | -20% | 19% | u | -10 | i
O=C(Nc1cccc(CNCCc2c[nH]c3ccccc23)c1)c1ccccc1Cl | u | x | -37% | -96* | -13 | u
CCOC(=O)c1ccc(NC(=O)C2=C(C)Nc3nc(CCCO)nn3C2c2cccc(C)c2)cc1 (centres undefined) | 10 | 8% | -6% | 12 | 4 | i
CC(C)C(N)c1csc(Nc2ccccn2)n1 (centres undefined) | -11 | -16% | x | 28 | 2 | u
CCOC(=O)C1CCN(S(=O)(=O)c2ccc3[nH]c(=O)oc3c2)CC1 | -29 | -13% | 8% | 4 | -3 | i
CC(Sc1ncnc2c1cnn2-c1ccccc1)C(=O)NCC1CCCO1 (centres undefined) | 11 | 5% | -1% | 2 | 2 | i
O=C(CSC1=NCCS1)N1CCN(c2ccc(Cl)cc2)CC1 | -77* | -2% | -52% | u | 0 | i
SMILES | IL1B secr inh | ATXN2 expr inh | Integrin act MD | DRD3 antagonist | DRD3 agonist | S2 tox
COC(=O)c1cnc(Nc2ccc(Cl)cc2)c([N+](=O)[O-])c1 | -4 | -16% | -6% | 2 | 11 | i
c1cnc2ccc3ncccc3c2c1 | -24 | 34% | u | 17 | -8 | i
CN(C)C(=O)c1ccc2c(c1[N+](=O)[O-])C(=O)c1ccccc1C2=O | -5 | 29% | 0% | u | -9 | i
CC(=O)Nc1sc2c(c1-c1nc3ccccc3s1)CN(C(C)C)CC2 | x | 3.5µM* | x | x | x | i
COc1cccc2c1C(=O)c1c(O)c3c(c(O)c1C2=O)C[C@@](O)(C(=O)CO)C[C@@H]3OC1CC(N)C(O)C(C)O1 (some centres undefined) | -105* | u | -56% | -23 | -11 | 12µM*
O=C(NC1CC1)C1CCN(C(=O)c2ccccc2Cl)CC1 | -14 | 0% | 9% | 0 | 2 | i
Cc1ccc(C(=O)Nc2nc(C(N)Cc3ccc(C(F)(F)F)cc3)cs2)cc1 (centres undefined) | -65* | u | x | 12 | 4 | x
OC(CNCc1ccccc1)Cn1ccc2ccccc21 (centres undefined) | -50* | -11% | -24% | -4 | -10 | i
COc1ccc(C(=O)CSc2nnc(-c3ccc(S(=O)(=O)N4CCOCC4)cc3)o2)cc1 | 22 | x | 4% | 0 | 1 | x
C/C(=N\NC(=O)c1ccc(NS(=O)(=O)c2cccs2)cc1)c1cccs1 | -52* | -23% | 3% | -10 | -3 | i
Cn1c(=O)cc(SCC(=O)N2CCN(C3CCCCC3)CC2)c2ccccc21 | -60* | 0% | 17% | -18 | -13 | i
Cc1ccc(C)c(NC(NC(=O)c2ccccn2)C(Cl)(Cl)Cl)c1 (centres undefined) | -7 | -2%[11.3 µM] | 23% | -12 | 5 | i
CCc1ccc(S(=O)(=O)/N=C2\C=C(Nc3ccc(C(=O)O)cc3)C(=O)c3ccccc32)cc1 | -99* | u | -13% | -68* | -30 | u
Cc1ccc2c(c1)C(=O)CC1(CCCCCC1)O2 | 17 | 5% | 21% | -115* | -73 | i
CCCCn1nc2cc(C(=O)NCC34CC5CC(CC(C5)C3)C4)ccc2c1OCC | -23 | -35% | -21% | -79* | -32 | i
CCCCCn1nc(C(=O)OCc2nnc(-c3ccccc3)o2)c2ccccc2c1=O | 6 | 13% | -8% | 3 | 6 | i
C=CCn1c(SCC(=O)N(C)C2CCS(=O)(=O)C2)nc2ccccc2c1=O (centres undefined) | -4 | 8% | -10% | -9 | 2 | i
CN1C(=O)CC[C@H]1c1cccnc1 | x | 14% | x | x | 27 | i
CC(=O)N1c2ccc(S(=O)(=O)N3CCC(C(=O)NC4CCC(C)CC4)CC3)cc2CC1C (centres undefined) | 33 | 5% | 21% | 2 | 30* | i
CCc1ccc(OCCCCN(C)Cc2ccccc2)cc1 | u | -32% | 23% | -71* | -20 | i
CCCC1=C(C(=O)OCC)C(c2ccco2)C(C#N)=C(N)O1 (centres undefined) | u | -6% | 9% | 1 | 48* | i
CN(Cc1ccccc1)Cc1c[nH]c2ccccc12 | u | 2% | -45% | -82* | 1 | i

Screens deposited in PubChem by National Center for Advancing Translational Sciences (NCATS).
